Screening data from PubChem.
Only some compounds are listed: those with a hit (about 2.4% of all), similar ones and a draw of the others.
UHRF1 binding: UHRF1 methyl-DNA binding inhibition. Q96T88. UHRF1 binding to methylated oligo, TR-FRET. inhibition, % at 4.4 µM. 370,000 compounds, 0.75% hits; in the data active means inhibition above about 21%;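 further: UHRF1 SRA domain binding a hemimethylated CpG hairpin DNA probe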
LEDGF integ inh: blocks HIV-1 LEDGF/p75-dependent DNA integration | inhibition, % at 3.7 µM | TR-FRET IN-LEDGF/p75 DNA integration, Eu/Cy5 | 370,000 compounds, 0.64% hits;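 active means inhibition above the screen-wide mean plus 3 SD, cut at about 13% in these data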;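 further: signal is the Cy5 over europium emission ratio at 671 and 618 nm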
MBD2 DNA inh: blocks human MBD2 binding to methylated DNA; Q9UBB5; TR-FRET, MBD2 binding to methylated oligonucleotide; inhibition, % at 4.4 µM; 370,000 compounds, 0.31% hits; in the data active means inhibition above about 13%
PLC-gamma1 inh: blocks human PLC-gamma1 enzyme activity; P19174; purified PLC-gamma1, fluorogenic substrate, fluorescence; inhibition, % at 12.2 µM; 370,000 compounds, 0.84% hits; AID 720700
Target sequence (P19174 whole entry, looked up): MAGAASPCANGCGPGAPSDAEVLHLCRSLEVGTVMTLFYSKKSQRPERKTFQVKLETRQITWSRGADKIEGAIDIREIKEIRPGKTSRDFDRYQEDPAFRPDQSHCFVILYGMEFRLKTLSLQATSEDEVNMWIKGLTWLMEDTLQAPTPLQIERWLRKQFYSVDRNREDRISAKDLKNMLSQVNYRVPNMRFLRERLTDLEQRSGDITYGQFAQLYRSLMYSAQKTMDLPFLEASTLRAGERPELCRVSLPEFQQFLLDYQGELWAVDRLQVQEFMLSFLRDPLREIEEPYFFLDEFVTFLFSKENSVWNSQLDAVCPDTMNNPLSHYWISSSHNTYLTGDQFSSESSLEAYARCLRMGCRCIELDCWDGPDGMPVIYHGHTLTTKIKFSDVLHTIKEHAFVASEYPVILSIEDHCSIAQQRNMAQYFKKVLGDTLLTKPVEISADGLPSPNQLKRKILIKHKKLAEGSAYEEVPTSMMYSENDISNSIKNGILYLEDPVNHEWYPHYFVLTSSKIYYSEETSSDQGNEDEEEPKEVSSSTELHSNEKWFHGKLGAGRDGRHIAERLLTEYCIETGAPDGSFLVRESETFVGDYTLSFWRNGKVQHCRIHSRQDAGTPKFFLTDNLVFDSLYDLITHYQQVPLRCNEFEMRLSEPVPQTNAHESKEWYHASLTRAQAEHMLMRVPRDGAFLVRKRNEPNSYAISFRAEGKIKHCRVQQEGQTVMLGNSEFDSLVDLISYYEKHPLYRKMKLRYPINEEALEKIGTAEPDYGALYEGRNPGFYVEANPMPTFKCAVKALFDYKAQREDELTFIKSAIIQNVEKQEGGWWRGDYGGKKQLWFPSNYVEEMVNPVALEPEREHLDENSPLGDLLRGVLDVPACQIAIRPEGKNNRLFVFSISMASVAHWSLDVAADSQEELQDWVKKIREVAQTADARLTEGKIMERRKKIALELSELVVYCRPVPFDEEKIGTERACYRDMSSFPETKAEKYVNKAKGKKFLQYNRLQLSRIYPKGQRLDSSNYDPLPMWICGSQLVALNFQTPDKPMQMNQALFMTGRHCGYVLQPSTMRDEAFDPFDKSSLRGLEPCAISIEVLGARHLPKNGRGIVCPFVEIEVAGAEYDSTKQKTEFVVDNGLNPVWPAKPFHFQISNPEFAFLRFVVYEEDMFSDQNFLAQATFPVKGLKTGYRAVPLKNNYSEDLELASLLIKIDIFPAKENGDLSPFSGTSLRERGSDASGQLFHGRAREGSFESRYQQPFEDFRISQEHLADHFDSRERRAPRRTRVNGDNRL
PLC-beta3 inh: blocks human PLC-beta3 enzyme activity; Purified PLC-beta3, fluorogenic substrate, fluorescence; inhibition, % at 12.2 µM; 370,000 compounds, 0.18% hits; in the data active means inhibition above about 11%
PLCg1 ctr: PLC-gamma1 inhibition, counter-screen for PLC-beta3 hits. shares compounds with PLC-gamma1 inh. purified PLC-gamma1, fluorogenic substrate, fluorescence. inhibition, % at 12.3 µM. 3,300 compounds, 3.1% hits
PLCb3 confirm: human PLC-beta3 inhibition, confirmation | shares compounds with PLC-gamma1 inh | purified PLC-beta3, fluorogenic substrate fluorescence | inhibition, % at 12.3 µM | 3,300 compounds, 1% hits; in the data active means inhibition above about 11%
A number is an active result. Unless noted, no stated cut-off is given here; in the data, active means inhibition above about 9.5%; inactive means the rest.

`COC(=O)[C@]12C[C@H](CC(=O)NCCC(C)C)C(=O)N(CCC3=CCCCC3)C1=C[C@H](C(C)C)O[C@@H]2C1CC1` gave UHRF1 binding inactive, LEDGF integ inh inactive, MBD2 DNA inh inactive, PLC-gamma1 inh inactive and PLC-beta3 inh inactive.
For CC(C)NC(=O)C1(C)CCCN1Cc1ccccc1C#N (stereo not drawn) the results were UHRF1 binding inactive, LEDGF integ inh inactive, MBD2 DNA inh inactive, PLC-gamma1 inh 11, PLC-beta3 inh inactive, PLCg1 ctr inactive and PLCb3 confirm inactive.
Screening CCCCCCCCN1C(=O)[C@@H](CC(=O)NCc2ccc(OC)c(OC)c2)C[C@@]2(C(=O)OC)C1=C[C@H](C(C)C)O[C@@H]2C1CC1 returned UHRF1 binding inactive, LEDGF integ inh inactive, MBD2 DNA inh inactive, PLC-gamma1 inh inactive and PLC-beta3 inh inactive.
COc1cccc(CN2C(=O)N(C(C)C)C(N(O)C(=O)NC(C)C)C2(C)C)c1OC (stereo not drawn) was read as UHRF1 binding inactive, LEDGF integ inh inactive, MBD2 DNA inh inactive, PLC-gamma1 inh 14, PLC-beta3 inh 15, PLCg1 ctr inactive and PLCb3 confirm inactive.
Screening C[C@@H]1CCC[C@@]2(O[C@@H](CCO)C[C@H](O)[C@H]2O)O1 returned UHRF1 binding inactive, LEDGF integ inh inactive, MBD2 DNA inh inactive, PLC-gamma1 inh 12, PLC-beta3 inh inactive, PLCg1 ctr inactive and PLCb3 confirm inactive.
COc1ccc(C(CNC(=O)c2ccc(S(=O)(=O)Nc3ccc(F)cc3)cc2)N(C)C)cc1 (stereo not drawn) was read as UHRF1 binding inactive, LEDGF integ inh inactive, MBD2 DNA inh inactive, PLC-gamma1 inh inactive and PLC-beta3 inh inactive.
Cc1ccc(Nc2n[nH]c(C)c2[N+](=O)[O-])c(C)c1 was read as UHRF1 binding inactive, LEDGF integ inh inactive, MBD2 DNA inh inactive, PLC-gamma1 inh 9.6, PLC-beta3 inh inactive, PLCg1 ctr inactive and PLCb3 confirm inactive.
Screening c1ccn(-c2ccc(N3CCOCC3)cc2)c1 returned UHRF1 binding inactive, LEDGF integ inh inactive, MBD2 DNA inh inactive, PLC-gamma1 inh inactive and PLC-beta3 inh inactive.
For c1ccc(N2CCOCCOCCOCCOCC2)cc1 the results were UHRF1 binding inactive, LEDGF integ inh inactive, MBD2 DNA inh inactive, PLC-gamma1 inh 12, PLC-beta3 inh inactive, PLCg1 ctr inactive and PLCb3 confirm inactive.
Screening CCOc1ccc(C(=O)N(CN2CCCC2=O)c2ccc(C)cc2)cc1 returned UHRF1 binding inactive, LEDGF integ inh inactive, MBD2 DNA inh inactive, PLC-gamma1 inh inactive and PLC-beta3 inh inactive.
COCC(=O)N1CCC(C(=O)NCC2COc3ccccc3O2)CC1 (stereo not drawn) was read as UHRF1 binding inactive, LEDGF integ inh inactive, MBD2 DNA inh inactive, PLC-gamma1 inh inactive and PLC-beta3 inh inactive.
For CC12CCC(C(=O)Nc3nccs3)(OC1=O)C2(C)C (stereo not drawn) the results were UHRF1 binding inactive, LEDGF integ inh inactive, MBD2 DNA inh inactive, PLC-gamma1 inh 10.2, PLC-beta3 inh inactive, PLCg1 ctr inactive and PLCb3 confirm inactive.
Cc1cc2n(n1)SC(Nc1ccc(F)cc1)N2 (stereo not drawn) was read as UHRF1 binding inactive, LEDGF integ inh inactive, MBD2 DNA inh inactive, PLC-gamma1 inh 10, PLC-beta3 inh inactive, PLCg1 ctr inactive and PLCb3 confirm inactive.
`CCn1c(NCc2ccccc2NS(=O)(=O)c2ccc(C)cc2)nc2ccccc21` gave UHRF1 binding inactive, LEDGF integ inh inactive, MBD2 DNA inh inactive, PLC-gamma1 inh inactive, PLC-beta3 inh 12.3, PLCg1 ctr inactive and PLCb3 confirm inactive.
Cc1cc(C)c2c(=O)[nH]n(C3CC(C)N(C)CC3C)c2n1 (stereo not drawn) was read as UHRF1 binding inactive, LEDGF integ inh inactive, MBD2 DNA inh inactive, PLC-gamma1 inh 9.7, PLC-beta3 inh inactive, PLCg1 ctr inactive and PLCb3 confirm inactive.
Screening Cc1ccccc1N1CCN(C(=O)COc2cc(=O)n(C)c3ccccc23)CC1 returned UHRF1 binding inactive, LEDGF integ inh inactive, MBD2 DNA inh inactive, PLC-gamma1 inh inactive and PLC-beta3 inh inactive.
COc1ccc(-c2ccc3c(n2)CCCN3Cc2ccccc2C(F)(F)F)cc1 was read as UHRF1 binding inactive, LEDGF integ inh inactive, MBD2 DNA inh inactive, PLC-gamma1 inh inactive and PLC-beta3 inh inactive.
For CC(C)CN1C(=O)NC(NC(=O)c2cccnc2)(C(F)(F)F)C1=O (stereo not drawn) the results were UHRF1 binding inactive, LEDGF integ inh inactive, MBD2 DNA inh inactive, PLC-gamma1 inh 11, PLC-beta3 inh inactive, PLCg1 ctr inactive and PLCb3 confirm inactive.
CC(C)CN1C(=O)N2CCc3ccccc3C2CS1(=O)=O (stereo not drawn) was read as UHRF1 binding inactive, LEDGF integ inh inactive, MBD2 DNA inh inactive, PLC-gamma1 inh inactive and PLC-beta3 inh inactive.
Screening NC(=O)NC(=O)CSc1cccc(C(F)(F)F)c1 returned UHRF1 binding inactive, LEDGF integ inh inactive, MBD2 DNA inh inactive, PLC-gamma1 inh 9.5, PLC-beta3 inh inactive, PLCg1 ctr inactive and PLCb3 confirm inactive.
O=C(CSCC(=O)N1CCOCC1)Nc1ccccc1 was read as UHRF1 binding inactive, LEDGF integ inh inactive, MBD2 DNA inh inactive, PLC-gamma1 inh 11.1, PLC-beta3 inh inactive, PLCg1 ctr inactive and PLCb3 confirm inactive.
Screening O=C(CSc1nnc(-c2ccccn2)n1-c1ccccc1)Nc1ccc2c(c1)OCCO2 returned UHRF1 binding inactive, LEDGF integ inh inactive, MBD2 DNA inh inactive, PLC-gamma1 inh inactive and PLC-beta3 inh inactive.
For COC(=O)c1ccccc1NC(=O)CN1C(=O)CSC1=O the results were UHRF1 binding inactive, LEDGF integ inh inactive, MBD2 DNA inh inactive, PLC-gamma1 inh inactive and PLC-beta3 inh inactive.
`CC(N)(C(=O)O)c1cccc(OCc2cccc(Cl)c2)c1` (stereo not drawn) gave UHRF1 binding inactive, LEDGF integ inh inactive, MBD2 DNA inh inactive, PLC-gamma1 inh 11, PLC-beta3 inh inactive, PLCg1 ctr inactive and PLCb3 confirm inactive.
COc1ccc(/C=N/NC2=NCCCCC2)cc1 was read as UHRF1 binding inactive, LEDGF integ inh inactive, MBD2 DNA inh inactive, PLC-gamma1 inh 10.4, PLC-beta3 inh inactive, PLCg1 ctr inactive and PLCb3 confirm inactive.
OCC[C@@H]1C[C@@H](O)[C@H](O)[C@]2(CCCO2)O1 was read as UHRF1 binding inactive, LEDGF integ inh inactive, MBD2 DNA inh inactive, PLC-gamma1 inh 12, PLC-beta3 inh inactive, PLCg1 ctr inactive and PLCb3 confirm inactive.
Screening O=C(c1ccc(C(F)(F)F)cc1)N1CCC(=O)N(C(COCc2ccc(Cl)cc2)Cc2ccccc2)CC1 (stereo not drawn) returned UHRF1 binding inactive, LEDGF integ inh inactive, MBD2 DNA inh inactive, PLC-gamma1 inh inactive and PLC-beta3 inh inactive.
